Data reported in PubChem BioAssay (EPA / NIEHS).
Several values for one entry are separate records, joined by “and”; a condition that tells them apart may be missing. Equal entries are not always repeated. The source holds several records for some structures; these can differ, active in one and inactive in another. Activity calls are given as the source filed them. The calls were made as follows: active = hit-call score of the fitted dose curve at least 0.9, where 1 is the maximum; inactive = score below 0.9.

Columns and labels:
[1] = read-out: Tissue Factor, F3 (gene 2152); assay: BSK_CASM3C_TissueFactor: BioMAP Diversity Plus: CASM3C Assay for Tissue Factor Biomarker Activity (AID 2283052); settings: primary human coronary artery smooth muscle cells; actives raise or lower the signal;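 also: cell surface tissue factor protein level read by ELISA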
[2] = read-out: Interferon-gamma inducible Protein 10 (IP10), CXCL10 (gene 3627); assay: BSK_hDFCGF_IP10: BioMAP Diversity Plus: hDFCGF Assay for Interferon-gamma inducible Protein 10 (IP10) Biomarker Activity (AID 2283053); settings: primary human foreskin fibroblasts; actives raise or lower the signal
Procedure, shortened: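 ELISA quantification of IP-10 after a 24 h chemical exposure of human dermal foreskin fibroblast primary cultures. Both increases and decreases versus DMSO fitted.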

[3] = read-out: Epidermal growth factor receptor (EGFR), EGFR (gene 1956); assay: BSK_hDFCGF_EGFR: BioMAP Diversity Plus: hDFCGF Assay for Epidermal growth factor receptor (EGFR) Biomarker Activity (AID 2283057); settings: primary human foreskin fibroblasts; actives raise or lower the signal
Procedure, shortened: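 EGFR levels by ELISA in human dermal fibroblast cultures, 24 h post-treatment, fitted bidirectionally versus DMSO. Parallel wells stained with sulforhodamine B to detect overt cytotoxicity.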

[4] = read-out: Interleukin-8 (IL8), CXCL8 (gene 3576); assay: BSK_hDFCGF_IL8: BioMAP Diversity Plus: hDFCGF Assay for Interleukin-8 (IL8) Biomarker Activity (AID 2283058); settings: primary human foreskin fibroblasts; actives raise or lower the signal
Procedure, shortened: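 Primary human foreskin fibroblasts (hDFCGF system) dosed with chemical; IL-8 measured by ELISA 24 hours later. Bidirectional curve fitting relative to DMSO baseline; cytotoxicity tracked in parallel cultures by SRB total protein staining.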

[5] = BSK_hDFCGF_Proliferation: Cell Proliferation Assessment in the BioMAP Diversity Plus: hDFCGF Assay (AID 2283059); settings: primary human foreskin fibroblasts;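 also: curves fitted for both rise and fall of signal versus DMSO baseline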
Procedure, shortened: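 Total protein read at 560 nm after 0.1% SRB staining of TCA-fixed human skin fibroblasts, […]. Activity is fitted in both directions relative to DMSO as baseline.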

[6] = read-out: Monokine induced gamma interferon (MIG), CXCL9 (gene 4283); assay: BSK_hDFCGF_MIG: BioMAP Diversity Plus: hDFCGF Assay for Monokine induced gamma interferon (MIG) Biomarker Activity (AID 2283063); settings: primary human foreskin fibroblasts; actives raise or lower the signal
Procedure, shortened: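 MIG/CXCL9 measured by ELISA 24 h after dosing primary human skin fibroblasts. Activity fitted in both directions against DMSO controls. Cytotoxicity was checked in parallel cultures by SRB staining read at 560 nm.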

[7] = read-out: Matrix Metallopeptidase 1 (MMP1), MMP1 (gene 4312); assay: BSK_hDFCGF_MMP1: BioMAP Diversity Plus: hDFCGF Assay for Matrix Metallopeptidase 1 (MMP1) Biomarker Activity (AID 2283064); settings: primary human foreskin fibroblasts; actives raise or lower the signal
Procedure, shortened: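 MMP1 levels quantified by ELISA 24 h after dosing human dermal fibroblast cultures, with parallel SRB total-protein staining for overt cytotoxicity. Data fitted in both directions against DMSO baseline.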

[8] = read-out: Vascular cell adhesion molecule 1 (VCAM1), VCAM1 (gene 7412); assay: BSK_hDFCGF_VCAM1: BioMAP Diversity Plus: hDFCGF Assay for Vascular cell adhesion molecule 1 (VCAM1) Biomarker Activity (AID 2283065); settings: primary human foreskin fibroblasts; actives raise or lower the signal
Procedure, shortened: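 Human foreskin fibroblast primary cells dosed with chemical, VCAM-1 measured by ELISA at 24 h. Bidirectional curve fitting relative to DMSO as negative control/baseline.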

[9] = read-out: Plasminogen activator inhibitor-1 (PAI1), SERPINE1 (gene 5054); assay: BSK_hDFCGF_PAI1: BioMAP Diversity Plus: hDFCGF Assay for Plasminogen activator inhibitor-1 (PAI1) Biomarker Activity (AID 2283066); settings: primary human foreskin fibroblasts; actives raise or lower the signal
Procedure, shortened: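 PAI-1 levels in human dermal foreskin fibroblasts were quantified by ELISA 24 h after dosing, with gain or loss analysed against DMSO. Overt cytotoxicity was checked by sulforhodamine B total-protein staining in parallel cultures.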

[10] = read-out: Intercellular Adhesion Molecule 1 (ICAM1), ICAM1 (gene 3383); assay: BSK_KF3CT_ICAM1: BioMAP Diversity Plus: KF3CT Assay for Intercellular Adhesion Molecule 1 (ICAM1) Biomarker Activity (AID 2283067); settings: primary human keratinocytes with fibroblasts; actives raise or lower the signal
Procedure, shortened: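 Human keratinocyte–foreskin fibroblast co-culture was treated for 24 h. Cell-surface ICAM-1 was quantified by ELISA, fitted bidirectionally relative to DMSO. Cytotoxicity was checked in parallel cultures by SRB total-protein staining.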

[11] = read-out: Interferon-gamma inducible Protein 10 (IP10), CXCL10 (gene 3627); assay: BSK_KF3CT_IP10: BioMAP Diversity Plus: KF3CT Assay for Interferon-gamma inducible Protein 10 (IP10) Biomarker Activity (AID 2283068); settings: primary human keratinocytes with fibroblasts; actives raise or lower the signal
Procedure, shortened: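 Human keratinocyte plus foreskin fibroblast primary co-culture exposed to test chemical for 24 h; IP-10 measured by ELISA. Concentration-response fitted bidirectionally against DMSO control as baseline.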

[12] = BSK_KF3CT_SRB: Viability Assessment in the BioMAP Diversity Plus: KF3CT Assay (AID 2283069); settings: primary human keratinocytes with fibroblasts;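 also: read 24 h after compound addition; fitted for both signal gain and loss against DMSO baseline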
Procedure, shortened: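 Cytotoxicity was gauged by SRB staining (0.1% SRB, 10% TCA fixation, 560 nm) of parallel cultures at 24 h. The cells were primary human skin keratinocytes co-cultured with fibroblasts, and activity was fitted in both directions against DMSO.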

[13] = read-out: urokinase plasminogen activator (uPA), PLAU (gene 5328); assay: BSK_KF3CT_uPA: BioMAP Diversity Plus: KF3CT Assay for urokinase plasminogen activator (uPA) Biomarker Activity (AID 2283075); settings: primary human keratinocytes with fibroblasts; actives raise or lower the signal
Procedure, shortened: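 ELISA read-out of uPA 24 h after dosing human skin keratinocytes co-cultured with foreskin fibroblasts. Signal change fitted both ways relative to DMSO; sulforhodamine B on parallel cultures marks overt cytotoxicity.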

[14] = read-out: E-selectin (Homo sapiens) (UniProt P16581); assay: BSK_LPS_Eselectin: BioMAP Diversity Plus: LPS Assay for Eselectin Biomarker Activity (AID 2283077); settings: primary human HUVEC with PBMC; actives raise or lower the signal
Procedure, shortened: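 Human umbilical vein endothelial cells co-cultured with PBMC under LPS stimulation; cell-surface E-selectin measured by ELISA 24 h after dosing. Change in either direction versus DMSO, with SRB total-protein staining in parallel cultures for cytotoxicity.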

[15] = BSK_LPS_SRB: Viability Assessment in the BioMAP Diversity Plus: LPS Assay (AID 2283079); settings: primary human HUVEC with PBMC;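 also: total protein by sulforhodamine B absorbance as a cytotoxicity measure; measured one day after compound addition; fitted in both directions against DMSO so loss or gain of signal counts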
Procedure, shortened: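 Co-culture of human umbilical vein endothelial cells and PBMC, read 24 h after dosing. Total protein by 0.1% SRB staining after 10% TCA fixation, absorbance at 560 nm; bidirectional fit against DMSO.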

[16] = read-out: Macrophage colony-stimulating factor (MCSF), CSF1 (gene 1435); assay: BSK_LPS_MCSF: BioMAP Diversity Plus: LPS Assay for Macrophage colony-stimulating factor (MCSF) Biomarker Activity (AID 2283083); settings: primary human HUVEC with PBMC; actives raise or lower the signal
Procedure, shortened: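 HUVEC–PBMC co-culture, M-CSF measured by ELISA 24 h after chemical dosing. Fitted in both directions relative to DMSO as negative control; overt cytotoxicity assessed by SRB total-protein staining in parallel cultures.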

[17] = read-out: Tissue Factor, F3 (gene 2152); assay: BSK_LPS_TissueFactor: BioMAP Diversity Plus: LPS Assay for Tissue Factor Biomarker Activity (AID 2283084); settings: primary human HUVEC with PBMC; actives raise or lower the signal
Procedure, shortened: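 Human umbilical vein endothelial cells co-cultured with PBMC were dosed with compound. Cell-surface CD142 was measured by ELISA 24 h later. Activity was fitted bidirectionally against DMSO, with SRB total-protein staining in parallel cultures for cytotoxicity.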

[18] = read-out: Vascular cell adhesion molecule 1 (VCAM1), VCAM1 (gene 7412); assay: BSK_LPS_VCAM1: BioMAP Diversity Plus: LPS Assay for Vascular cell adhesion molecule 1 (VCAM1) Biomarker Activity (AID 2283086); settings: primary human HUVEC with PBMC; actives raise or lower the signal
Procedure, shortened: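 VCAM-1 quantified by ELISA in an LPS-activated co-culture of human endothelial cells and peripheral blood mononuclear cells, read 24 h post-treatment. Fitted in both directions versus DMSO; parallel SRB staining flags overt cytotoxicity.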

[19] = read-out: Monokine induced gamma interferon (MIG), CXCL9 (gene 4283); assay: BSK_SAg_MIG: BioMAP Diversity Plus: SAg Assay for Monokine induced gamma interferon (MIG) Biomarker Activity (AID 2283092); settings: primary human HUVEC with PBMC; actives raise or lower the signal
Procedure, shortened: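 ELISA readout of MIG/CXCL9; primary human umbilical vein endothelial cells co-cultured with peripheral blood mononuclear cells; 24 h post-dose; gain/loss fit vs DMSO baseline.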

[20] = read-out: Interleukin-8 (IL8), CXCL8 (gene 3576); assay: BSK_SAg_IL8: BioMAP Diversity Plus: SAg Assay for Interleukin-8 (IL8) Biomarker Activity (AID 2283094); settings: primary human HUVEC with PBMC; actives raise or lower the signal
Procedure, shortened: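 ELISA readout of IL-8 from a superantigen-activated endothelial/PBMC primary human co-culture, taken 24 h post-dosing and fitted in both directions against DMSO; parallel SRB total-protein staining flags overt cytotoxicity.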

Measured: AC50

Sequence of E-selectin (Homo sapiens) (P16581 whole entry, looked up): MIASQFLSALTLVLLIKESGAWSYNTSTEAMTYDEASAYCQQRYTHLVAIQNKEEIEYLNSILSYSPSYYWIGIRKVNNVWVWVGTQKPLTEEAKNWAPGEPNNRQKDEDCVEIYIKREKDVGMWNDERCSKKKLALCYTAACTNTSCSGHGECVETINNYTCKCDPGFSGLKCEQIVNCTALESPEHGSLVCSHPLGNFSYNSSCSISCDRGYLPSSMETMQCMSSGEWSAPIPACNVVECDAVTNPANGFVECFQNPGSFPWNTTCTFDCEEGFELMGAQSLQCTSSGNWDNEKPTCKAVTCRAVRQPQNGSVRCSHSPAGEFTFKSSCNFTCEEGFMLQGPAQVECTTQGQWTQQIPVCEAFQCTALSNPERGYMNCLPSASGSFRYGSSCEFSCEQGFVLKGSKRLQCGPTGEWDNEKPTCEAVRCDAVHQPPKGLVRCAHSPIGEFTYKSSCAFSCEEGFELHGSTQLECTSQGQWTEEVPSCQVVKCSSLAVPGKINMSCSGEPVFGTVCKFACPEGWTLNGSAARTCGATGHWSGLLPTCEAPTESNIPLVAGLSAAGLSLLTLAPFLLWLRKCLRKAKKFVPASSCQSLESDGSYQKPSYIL

Oc1cc(Cl)ccc1Cl
inactive: all assays above

O=C(O)CCCc1ccc(N(CCCl)CCCl)cc1
inactive: [2] | [3] | [4] | [6] | [7] | [8] | [9] | [12] | [13] | [14] | [19]
active: [1] 15.2 µM and 5.57 µM | [5] 6.32 µM and 5.54 µM | [10] 20 µM | [11] 31.9 µM and 36.2 µM | [14] 20 µM | [15] 20 µM | [16] 17.7 µM and 20 µM | [17] 20 µM and 12.5 µM | [18] 20 µM and 28.3 µM | [20] 20 µM and 10.2 µM

O=c1[nH]c(Cl)c(Cl)cc1Cl
inactive: all assays above

Clc1ccc(-c2ccccc2)cc1
inactive: all assays above

O=[N+]([O-])O
inactive: all assays above

CCCOC(=O)c1ccccc1C(=O)OCCC
active: [16] 7.39 µM
inactive: all other assays above

CC(C)COP(=O)(OCC(C)C)OCC(C)C
inactive: all assays above
